Experimental findings from PubChem BioAssay (NCI) are described below.

Compounds without any hit were thinned out: in the full panel of roughly 79,000, 15% have a hit. Activity calls are given as the source filed them. No stated cut-off is given here; in the data, active means growth inhibition above about 70%; inactive means the rest.

A short description of the first assay: NCI Yeast Anticancer Drug Screen. Data for the rad50 strain (AID 155).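 Further: 0% = growth of vehicle-only cultures of the same strain.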 The following applies: S. cerevisiae rad50 strain growth inhibition; at 50.0 µM; hits give high values. The method, boiled down: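 Genetically altered yeast (DNA repair pathway); compound treatment; growth inhibition vs vehicle ctrl.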
For `COC(=O)CC(C(C(=O)OC)C(=O)OC)N1C(=O)OCC1c1ccccc1` (stereo not given), the growth inhibition is -16.6% (inactive).

For the molecule `ClCCOCCOc1ccccc1Cl`, the growth inhibition was -24% (inactive).

Turning to `O=c1c2ccccc2oc2cc([N+](=O)[O-])cc([N+](=O)[O-])c12`, the growth inhibition is -15.9% (inactive).

Turning to `Cc1ccc(S(=O)(=O)c2cc3ccccc3oc2=O)cc1`, the growth inhibition is -1.25% (inactive).

With `Nc1ccc(Br)c(N)c1`, the growth inhibition is -0.95% (inactive).

In the case of `COC1=CC(=O)c2ccccc2C1(CCC=C(C)C)C1=NC(C)(C)CO1` (stereo not given), the growth inhibition is -27% (inactive).

For `O=C(Nc1cccc(C(=O)NCCCO)c1)/C(=C/c1ccccc1)NC(=O)c1ccccc1`, the growth inhibition is 0% (inactive).

Take `CC1(C)COC(c2ccc(CC(Cc3ccc(C4(C(C)(C)C)OCC(C)(C)CO4)cc3)C(=O)O)cc2)(C(C)(C)C)OC1`: the growth inhibition is -7.25% (inactive).

For the molecule `CCN(CC)CCN(CCN(CC)CC)c1c(OC)cccc1OC`, the growth inhibition was 5.8% (inactive).

For the molecule `CCOC(=O)NC(=O)c1cn(CCCCCCCCCCC(=O)NCCCN2CCN(CCCNC(=O)CCCCCCCCCCn3cc(C(=O)NC(=O)OCC)c(=O)[nH]c3=O)CC2)c(=O)[nH]c1=O`, the growth inhibition is -19.2% (inactive).

`CCCCN(CCCC)CC(O)c1cc(-c2ccc(C(F)(F)F)cc2)nc(-c2ccc(C(F)(F)F)cc2)c1` (stereo not given): the growth inhibition was 25% (inactive).

Regarding `C=CCCCCCCCCC(=O)NCCCN1CCOCC1`, the growth inhibition was 77.5% (active).

Turning to `CC1(C)OC(=O)C=C([O-])O1.CC1(C)OC(=O)C=C([O-])O1.CC[O-].CC[O-].[Ti+4]`, the growth inhibition is -20.8% (inactive).

For `CSc1nnc(SCc2nn3c(=O)cc(C)nc3s2)s1`, the growth inhibition is -7.9% (inactive).

`CC1CCCN(C(=O)Nc2ccc([N+](=O)[O-])cc2)C1` (stereo not given): the growth inhibition is 41.1% (inactive).

Take `CC(=O)OCCc1cccc(C)c1`: the growth inhibition was 3.9% (inactive).

Consider `CCOC(=O)C(NC(=O)CC(C)C)(N1CCN(c2cc3c(cc2F)c(=O)c(C(=O)O)cn3C2CC2)CC1)C(F)(F)F` (stereo not given), for which the growth inhibition is -5.8% (inactive).

As for `COc1cc2c(c([N+](=O)[O-])c1)NC(=O)CC(C)S2` (stereo not given), the growth inhibition is -48.8% (inactive).

As for `CN(/N=C\c1ccc2ccccc2c1)C1=NCCN1`, the growth inhibition is 5.65% (inactive).

For the molecule `S=c1c2ccccc2sn1-c1ccccc1`, the growth inhibition is 26.2% (inactive).

As for `c1cc2c3c(cccc3c1)N=S=N2`, the growth inhibition was 25.4% (inactive).

`Cc1cccc2nc(-c3ccccn3)n(CCc3ccccn3)c12`: the growth inhibition was -5.2% (inactive).

In the case of `N#CCC(=O)N1CCCC1`, the growth inhibition is -23.1% (inactive).

As for `CCC1([N+](=O)[O-])CC2C=CC1C2` (stereo not given), the growth inhibition was 2.2% (inactive).

On to `O=C1C=CC(CCCCCn2ccc(=O)[nH]c2=O)C(=O)N1` (stereo not given), for which the growth inhibition was -8.25% (inactive).

Take `COc1cc(C(=O)C(C=O)c2ccccc2)c([N+](=O)[O-])cc1OC` (stereo not given): the growth inhibition was 14.8% (inactive).

As for `O=C1CC(Cc2n[nH]c3c2CCC3)CC(=O)N1`, the growth inhibition was -8.25% (inactive).

Take `CCC(=O)/C=C/C1=C(C)CCCC1(C)C`: the growth inhibition is -9.95% (inactive).

For the molecule `CCc1nc(-c2ccccc2)nc2c1nc(-c1ccc(C)cc1)n2Nc1ccccc1`, the growth inhibition is 0.85% (inactive).

On to `O=c1oc2ccccc2c2ccccc12`, for which the growth inhibition is -2.8% (inactive).

As for `CCOC(=O)C1CN(C)C(=O)C1=O` (stereo not given), the growth inhibition was 17.2% (inactive).

As for `CCCCCC[C@@H](O)C/C=C\CCCCCCCC(=O)OCC(C)O` (stereo not given in full), the growth inhibition was 22.1% (inactive).

In the case of `OC1CCCCC1OC1CCc2ccccc2C1` (stereo not given), the growth inhibition was 19.1% (inactive).

Regarding `O=[N+]([O-])c1cccc(C(O)(C(F)(F)F)C(F)(F)F)c1`, the growth inhibition was -19.1% (inactive).

For the molecule `Cc1ccc(S(=O)(=O)NC(=O)C2(Br)S(=O)(=O)OCCOS2(=O)=O)cc1`, the growth inhibition was 1.25% (inactive).

Regarding `O=C(CCN1C(=O)NC(c2ccccc2)(c2ccccc2)C1=O)NCCN1CCOCC1`, the growth inhibition is -0.6% (inactive).

With `C[N+]1=C(/C=C/Nc2ccc(Cl)cc2)C(C)(C)c2ccccc21`, the growth inhibition was -2.35% (inactive).

For `Brc1c2ccccc2cc2ccccc12`, the growth inhibition is 22% (inactive).

On to `COC(=O)c1cc(C)ncc1C#N`, for which the growth inhibition is 0.45% (inactive).

With `COc1ccc(Nc2nc3c([nH]2)c(=O)n(C)c(=O)n3C)cc1`, the growth inhibition is -15.6% (inactive).

A short description of another assay: NCI Yeast Anticancer Drug Screen. Data for the mec2-1 strain (AID 157). The following applies: S. cerevisiae mec2-1 strain, at 50.0 µM, hits give high values. The essentials:
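Compounds were applied to mec2-1 yeast cells. Their growth was then compared with that of vehicle-treated cultures to give growth inhibition.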
Turning to `COC(=O)CC(C(C(=O)OC)C(=O)OC)N1C(=O)OCC1c1ccccc1` (stereo not given), the growth inhibition was -0.45% (inactive).

`ClCCOCCOc1ccccc1Cl`: the growth inhibition is -13.8% (inactive).

With `O=c1c2ccccc2oc2cc([N+](=O)[O-])cc([N+](=O)[O-])c12`, the growth inhibition was -16.2% (inactive).

For `Cc1ccc(S(=O)(=O)c2cc3ccccc3oc2=O)cc1`, the growth inhibition is 1% (inactive).

As to `Nc1ccc(Br)c(N)c1`, the growth inhibition was -3.65% (inactive).

On to `COC1=CC(=O)c2ccccc2C1(CCC=C(C)C)C1=NC(C)(C)CO1` (stereo not given), for which the growth inhibition was -11.6% (inactive).

Regarding `O=C(Nc1cccc(C(=O)NCCCO)c1)/C(=C/c1ccccc1)NC(=O)c1ccccc1`, the growth inhibition was -1.85% (inactive).

Turning to `CC1(C)COC(c2ccc(CC(Cc3ccc(C4(C(C)(C)C)OCC(C)(C)CO4)cc3)C(=O)O)cc2)(C(C)(C)C)OC1`, the growth inhibition was -19.8% (inactive).

Turning to `CCN(CC)CCN(CCN(CC)CC)c1c(OC)cccc1OC`, the growth inhibition was -13.2% (inactive).

For `CCOC(=O)NC(=O)c1cn(CCCCCCCCCCC(=O)NCCCN2CCN(CCCNC(=O)CCCCCCCCCCn3cc(C(=O)NC(=O)OCC)c(=O)[nH]c3=O)CC2)c(=O)[nH]c1=O`, the growth inhibition was 12.9% (inactive).

As for `CCCCN(CCCC)CC(O)c1cc(-c2ccc(C(F)(F)F)cc2)nc(-c2ccc(C(F)(F)F)cc2)c1` (stereo not given), the growth inhibition was 2.45% (inactive).

Turning to `C=CCCCCCCCCC(=O)NCCCN1CCOCC1`, the growth inhibition is 76.1% (active).

`CC1(C)OC(=O)C=C([O-])O1.CC1(C)OC(=O)C=C([O-])O1.CC[O-].CC[O-].[Ti+4]`: the growth inhibition is -36.2% (inactive).

Regarding `CSc1nnc(SCc2nn3c(=O)cc(C)nc3s2)s1`, the growth inhibition was -0.85% (inactive).

For the molecule `CC1CCCN(C(=O)Nc2ccc([N+](=O)[O-])cc2)C1` (stereo not given), the growth inhibition is 31.3% (inactive).

With `CC(=O)OCCc1cccc(C)c1`, the growth inhibition is -17.9% (inactive).

Regarding `CCOC(=O)C(NC(=O)CC(C)C)(N1CCN(c2cc3c(cc2F)c(=O)c(C(=O)O)cn3C2CC2)CC1)C(F)(F)F` (stereo not given), the growth inhibition was -26.3% (inactive).

As for `COc1cc2c(c([N+](=O)[O-])c1)NC(=O)CC(C)S2` (stereo not given), the growth inhibition is -6.25% (inactive).

As to `CN(/N=C\c1ccc2ccccc2c1)C1=NCCN1`, the growth inhibition is 0.25% (inactive).

As for `S=c1c2ccccc2sn1-c1ccccc1`, the growth inhibition is 21.6% (inactive).

`c1cc2c3c(cccc3c1)N=S=N2`: the growth inhibition is -7.45% (inactive).

For `Cc1cccc2nc(-c3ccccn3)n(CCc3ccccn3)c12`, the growth inhibition is 5.35% (inactive).

As for `N#CCC(=O)N1CCCC1`, the growth inhibition is -32.3% (inactive).

For `CCC1([N+](=O)[O-])CC2C=CC1C2` (stereo not given), the growth inhibition was -14.3% (inactive).

Turning to `O=C1C=CC(CCCCCn2ccc(=O)[nH]c2=O)C(=O)N1` (stereo not given), the growth inhibition was 3.15% (inactive).

Take `COc1cc(C(=O)C(C=O)c2ccccc2)c([N+](=O)[O-])cc1OC` (stereo not given): the growth inhibition was 21.4% (inactive).

Take `O=C1CC(Cc2n[nH]c3c2CCC3)CC(=O)N1`: the growth inhibition is 2.65% (inactive).

`CCC(=O)/C=C/C1=C(C)CCCC1(C)C`: the growth inhibition was -9.65% (inactive).

Turning to `CCc1nc(-c2ccccc2)nc2c1nc(-c1ccc(C)cc1)n2Nc1ccccc1`, the growth inhibition was 6.05% (inactive).

`O=c1oc2ccccc2c2ccccc12`: the growth inhibition is -9.55% (inactive).

Consider `CCOC(=O)C1CN(C)C(=O)C1=O` (stereo not given), for which the growth inhibition is -2.4% (inactive).

As for `CCCCCC[C@@H](O)C/C=C\CCCCCCCC(=O)OCC(C)O` (stereo not given in full), the growth inhibition was -2.35% (inactive).

Consider `OC1CCCCC1OC1CCc2ccccc2C1` (stereo not given), for which the growth inhibition was 19.5% (inactive).

Regarding `O=[N+]([O-])c1cccc(C(O)(C(F)(F)F)C(F)(F)F)c1`, the growth inhibition was 6.2% (inactive).

For `Cc1ccc(S(=O)(=O)NC(=O)C2(Br)S(=O)(=O)OCCOS2(=O)=O)cc1`, the growth inhibition is -28.4% (inactive).

`O=C(CCN1C(=O)NC(c2ccccc2)(c2ccccc2)C1=O)NCCN1CCOCC1`: the growth inhibition is 13.5% (inactive).

As to `C[N+]1=C(/C=C/Nc2ccc(Cl)cc2)C(C)(C)c2ccccc21`, the growth inhibition is 6.2% (inactive).

For the molecule `Brc1c2ccccc2cc2ccccc12`, the growth inhibition is 29.8% (inactive).

On to `COC(=O)c1cc(C)ncc1C#N`, for which the growth inhibition was 1.15% (inactive).

As for `COc1ccc(Nc2nc3c([nH]2)c(=O)n(C)c(=O)n3C)cc1`, the growth inhibition was 5.1% (inactive).
